High-throughput results: PubChem, National Center for Advancing Translational Sciences (NCATS)
JMJD2A Tudor inh – JMJD2A Tudor domain (human) inhibition; AlphaScreen JMJD2A-Tudor / H3K4me3 peptide binding; O75164; Potency, µM (series often up to 114 µM), hits mostly inhibitors; actives 4.4% (n = 390,000); further: nearly all actives have a fitted effect of over 50% in size
VDR inh – inhibitors of human vitamin D receptor; P11473; VDR-SRC2-3 peptide fluorescence polarization, 2 h; Potency, µM, most hits filed as inhibitors; actives 0.93% (n = 400,000)
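Fluorescence polarization assay of small-molecule disruption of VDR binding to coregulator peptide SRC2-3. Compounds and controls pin-transferred, then read after 2 h incubation at ambient room temperature.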
PLK1 PBD block – PLK1 (human) polo-box domain binding inhibition; AID 720504; P53350; Plk1 PBD binding of FITC phosphopeptide, fluorescence polarization; Potency, µM, most hits filed as inhibitors; actives 2.8% (n = 360,000); further: series mostly up to about 57 µM; nearly all actives have a fitted effect of over 65% in size
G9a inh-1 – G9a (human) methyltransferase inhibition; Q96KQ7; G9a H3K9 monomethylation, AlphaScreen, 2 h; Potency, µM (titrated, usually from 102 µM), most hits filed as inhibitors; actives 8.8% (n = 350,000); AID 504332; further: nearly all actives have a fitted effect of over 75% in size
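Signal arises when biotinylated H3K9 peptide, once monomethylated, bridges streptavidin donor and antibody-captured acceptor beads. Enzyme at 20 nM was preincubated 15 min with test compounds; peptide 500 nM and SAM 20 uM then reacted for 2 h.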
BAZ2B inh – inhibitors of human BAZ2B bromodomain; Potency, µM (top dose mostly 114 µM), most hits filed as inhibitors; AlphaScreen BAZ2B-H3K14Ac peptide displacement; actives 4.4% (n = 360,000); AID 504333; Q9UIF8; further: nearly all actives have a fitted effect of over 60% in size
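Protein-peptide AlphaScreen: BAZ2B 50 nM, b-H3K14Ac 50 nM, 1x PBS pH 7.4 + 0.01% Tween-20. Preincubation 30 min RT; cpd 30 min RT (top 110 uM); beads 20 min RT, light-protected.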
HP1b chromo inh – inhibitors of HP1-beta chromodomain binding to methylated histone tails. P83916. AlphaScreen HP1-beta / biotin-H3K9me3 peptide binding. Potency, µM (doses to about 114 µM), actives largely listed as inhibitors. actives 0.56% (n = 390,000). AID 540317; further: nearly all actives have a fitted effect of over 70% in size
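AlphaScreen: HP1-beta (50 nM) preformed 30 min with biotin-H3(1-18)K9me3 peptide (50 nM) in PBS pH 7.4, 0.01% Tween-20. Compound added for 30 min at RT, then streptavidin donor/nickel chelate acceptor beads (10 ug/mL) for 30 min.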
G9a inh-2 – inhibits human G9a histone lysine methyltransferase, hit confirmation | shares compounds with JMJD2A Tudor inh | G9a H3K9 monomethylation, AlphaScreen, 2 h | Potency, µM, hits mostly inhibitors | actives 89% (n = 370) | AID 588344; further: nearly all actives have a fitted effect of over 65% in size
Each line names hits and unclear results; the compound was inactive in the other large screens (follow-up assays come after a bar, where shown); ! = not active in a repeat. Hits are enriched below; roughly 11% of the tested compounds scored in any of these assays. The call rests on the fitted dose curve; in most records, active means well fitted curve in the direction sought with a large enough effect; inconclusive means small, poorly fitted or top-dose-only effect, or another doubt; inactive means no such curve, though single readings can be large; an effect the other way counts as inactive or inconclusive.

COC(=O)c1c(-c2cccs2)csc1NC(=O)COc1ccccc1	G9a inh-1 1.78µM, BAZ2B inh inconclusive (no result: PLK1 PBD block) | G9a inh-2 4.08
Cc1ccc(-c2nn3c(C)nnc3s2)cc1NC(=O)c1ccc(-c2cccc(Cl)c2)o1	JMJD2A Tudor inh inconclusive, PLK1 PBD block inconclusive, G9a inh-1 inconclusive | G9a inh-2 inconclusive
Cc1ccc(NC(=O)Cn2cc3c(n2)CCCC3)cc1Cl	none (no result: PLK1 PBD block)
CC(OC(=O)c1ccco1)C(=O)Nc1ncc(Cl)cc1Cl (stereo not drawn)	none
Cc1nnc(NC(=O)CSc2nccn2-c2cccc(Cl)c2)s1	none (no result: PLK1 PBD block)
CCn1ncc2c(OCc3ccc(C#N)cc3)cc(C)nc21	none
COC(=O)c1ccccc1NC(=O)C1=CC(c2ccc3c(c2)OCO3)=NS(=O)(=O)N1C	G9a inh-1 inconclusive (no result: PLK1 PBD block)
CCOC(=O)C1(C)CCCN(C(=O)c2ccc(C)c(F)c2)C1 (stereo not drawn)	none (no result: JMJD2A Tudor inh, VDR inh, G9a inh-1, BAZ2B inh, HP1b chromo inh)
CC(C)(C)C1CCc2c(sc(NC(=O)c3ccncc3)c2C(=O)Nc2ccccc2Cl)C1 (stereo not drawn)	JMJD2A Tudor inh inconclusive, G9a inh-1 2.24µM (no result: PLK1 PBD block) | G9a inh-2 inconclusive
CCN(c1ccc(NC(=O)COC(=O)c2ccc(S(=O)(=O)N3CCCC3)cc2)cc1)C(C)C	G9a inh-1 inconclusive | G9a inh-2 2.24
O=C(NC(=S)NCc1ccccc1)c1ccccc1F	none
CC1=C(C(=O)Nc2ccccc2)C(c2ccccc2)n2nc(-c3ccco3)nc2N1 (stereo not drawn)	none (no result: PLK1 PBD block)
CCOc1ccc(NC(=O)CN2CCN(CC(=O)c3ccc(OCC)cc3)CC2)cc1	JMJD2A Tudor inh inconclusive, G9a inh-1 2.82µM | G9a inh-2 5.64
CC(C)(C)C1=Nn2c(nnc2-c2ccccn2)SC1	JMJD2A Tudor inh 7.94µM, G9a inh-1 inconclusive, BAZ2B inh 20µM, HP1b chromo inh inconclusive | G9a inh-2 1.78
COc1cc(CC(=O)NCCc2ccc(S(N)(=O)=O)cc2)cc(OC)c1OC	G9a inh-1 inconclusive
COc1ccccc1C(=O)Nc1ccc(-c2nnc(SCC(=O)O)n2C)cc1	JMJD2A Tudor inh 100µM, G9a inh-1 inconclusive, BAZ2B inh inconclusive | G9a inh-2 7.96
Cc1cc(C)cc(C(=O)Nc2ccc(N3CCCC3)cc2)c1	JMJD2A Tudor inh inconclusive, BAZ2B inh inconclusive | G9a inh-2 0.71
COc1ccc(NCc2nnc(SCC(=O)c3ccc(OC)cc3)n2C)cc1	JMJD2A Tudor inh 56.2µM, G9a inh-1 inconclusive | G9a inh-2 11.2
Oc1ccc2ccccc2c1CN1CCOCC1	JMJD2A Tudor inh inconclusive, VDR inh inconclusive, PLK1 PBD block 26.7µM, G9a inh-1 0.355µM, HP1b chromo inh inconclusive | G9a inh-2 0.796
COc1ccccc1CNC(=O)C1CCCC1	none
NC(=N\N=Cc1ccco1)/C(N)=N/N=Cc1ccco1	JMJD2A Tudor inh inconclusive (no result: G9a inh-1, BAZ2B inh)
CC(C)C(=O)Nc1ccc(N2CCCC2)cc1	JMJD2A Tudor inh inconclusive, G9a inh-1 inconclusive | G9a inh-2 1
CC(C)c1ccc(S(=O)(=O)N2CCN(CCC(=O)Nc3ccc(N(C)C)cc3)CC2)cc1	JMJD2A Tudor inh 35.5µM, G9a inh-1 1µM, BAZ2B inh 22.4µM, HP1b chromo inh inconclusive | G9a inh-2 2
CC1CN(Cc2c(O)ccc3c2oc(=O)c2ccccc23)CC(C)O1 (stereo not drawn)	JMJD2A Tudor inh 10µM, G9a inh-1 0.447µM, BAZ2B inh 3.98µM, HP1b chromo inh inconclusive | G9a inh-2 0.282
CCOc1ccc(/C(O)=C2/C(=O)C(=O)N(CCN(C)C)C2c2ccccc2)cc1Cl (stereo not drawn)	none
C#CCN(C[C@H]1[C@H](OC(=O)NCC2CCCCC2)[C@H](OC(=O)NCC2CCCCC2)C[C@@H](C(=O)OC)[C@H]1C(=O)OC)S(=O)(=O)c1ccc(C)cc1	none (no result: JMJD2A Tudor inh, VDR inh, G9a inh-1, BAZ2B inh, HP1b chromo inh)
